Among the targets are DDX24 (UniProt Q9GZR7); DDX54 (UniProt Q8TDD1); DDX56 (UniProt Q9NY93); DIMT1 (UniProt Q9UNQ2); DNAJB11 (UniProt Q9UBS4); EBNA1BP2 (UniProt Q99848); PWP1 (UniProt Q13610); ECPAS (UniProt Q5VYK3); EEF1A2 (UniProt Q05639); EEF1D (UniProt P29692); EIF3B (UniProt P55884); EIF3H (UniProt O15372); EIF3M (UniProt Q7L2H7); EMC2 (UniProt Q15006); ENO3 (UniProt P13929); ESYT1 (UniProt Q9BSJ8); EXOC8 (UniProt Q8IYI6); EXOSC4 (UniProt Q9NPD3); FARSA (UniProt Q9Y285); FBL (UniProt P22087); FDXR (UniProt P22570); FLNA (UniProt P21333); GCN1 (UniProt Q92616); GNG12 (UniProt Q9UBI6); GNL2 (UniProt Q13823); GTPBP4 (UniProt Q9BZE4); GTF2F1 (UniProt P35269); H1-3 (UniProt P16402); NOP53 (UniProt Q9NZM5); RPL6 (UniProt Q02878); TOP2A (UniProt P11388); H2AC20 (UniProt Q16777); H2BC18 (UniProt Q5QNW6); H2BC5 (UniProt P58876); HADHA (UniProt P40939); TIMM50 (UniProt Q3ZCQ8); HADHB (UniProt P55084); SLC25A3 (UniProt Q00325); HIBCH (UniProt Q6NVY1); HKDC1 (UniProt Q2TB90); KLC1 (UniProt Q07866); LLPH (UniProt Q9BRT6); RSL24D1 (UniProt Q9UHA3); HSPA9 (UniProt P38646); LBR (UniProt Q14739).

Common to all, as to settings: DSSO, in cells

For RPL18, Q07020, the cross-linked residues result in the assay with DDX24 is “K49 - K772”.

For SURF6, O75683, the cross-linked residues result in the assay with DDX54 is “K317 - K848”.

For the substance PDCD11, Q14690, in the assay with DDX56, the cross-linked residues result is reported as “K122 - T91”.

On to DHX37, Q8IY37, for which the cross-linked residues result in the assay with DIMT1 was “K131 - K253”.

SDF2, Q99470: in the assay with DNAJB11, the cross-linked residues result is listed as “K197 - K39”.

As for BRIX1, Q8TDN6, the cross-linked residues entry with EBNA1BP2 was “K276 - K94”.

For RPL15, P61313, the cross-linked residues entry with EBNA1BP2 is “K83 - K149”; with PWP1, “K56 - K40”.

On to PSMA1, P25786, for which, in the assay with ECPAS, the cross-linked residues result is “K243 - K1217”.

Turning to RPL12, P30050, the cross-linked residues result with EEF1A2 was “K40 - K392”.

On to EEF1B2, P24534, for which the cross-linked residues entry with EEF1D is “S128 - K117”.

As to RPS9, P46781, the cross-linked residues entry in the assay with EIF3B is “K139 - K552”.

As for EIF3F, O00303, the cross-linked residues entry with EIF3H is recorded as “K238 - K221”; with EIF3M, “K238 - K177”.

Take EIF3H, O15372: the cross-linked residues result with EIF3M was “K221 - K115”.

On to EMC8, O43402, for which, in the assay with EMC2, the cross-linked residues result was “K100 - K136”.

Take ENO2, P09104: the cross-linked residues entry with ENO3 was “K256 - K275”.

For ESYT2, A0FGR8, the cross-linked residues entry with ESYT1 is “K200 - K197”.

Regarding EXOC5, O00471, in the assay with EXOC8, the cross-linked residues entry is “K132 - K60”.

As to EXOSC9, Q06265, the cross-linked residues result in the assay with EXOSC4 is “K67 - K95”.

FARSB, Q9NSD9: the cross-linked residues result with FARSA is given as “K53 - K117”.

As to NOP56, O00567, the cross-linked residues result with FBL was “K158 - K205”.

As to DLD, P09622, the cross-linked residues entry with FDXR is given as “K430 - K287”.

Regarding FLNB, O75369, the cross-linked residues entry in the assay with FLNA was “K2576 - K2607”.

In the case of RPS19, P39019, the cross-linked residues entry with GCN1 is “K143 - K1556”.

Regarding GNAI3, P08754, the cross-linked residues result with GNG12 was “K92 - K4”.

RPL23, P62829: the cross-linked residues result in the assay with GNL2 was “K66 - K434”; in the assay with GTPBP4, “K113 - K103”.

Take POLR2B, P30876: the cross-linked residues result in the assay with GTF2F1 was “K210 - K290”.

Consider NSA2, O95478, for which, in the assay with GTPBP4, the cross-linked residues entry is reported as “K134 - K118”.

In the case of NPM1, P06748, the cross-linked residues entry in the assay with H1-3 is given as “K141 - K33”; in the assay with NOP53, “S149 - K432”; with RPL6 it was “S139 - K237”; with TOP2A it was “K263 - K798”.

For the substance H1-5, P16401, the cross-linked residues entry in the assay with H2AC20 was “K78 - K125”.

For H2BC5, P58876, in the assay with H2BC18, the cross-linked residues result is listed as “K6 - K21”.

HMGA1, P17096: the cross-linked residues entry with H2BC5 is “K15 - K6”.

Take SLC25A6, P12236: the cross-linked residues result is reported as “K147 - S624” with HADHA and “K147 - T46” with TIMM50.

Turning to HADHA, P40939, the cross-linked residues result with HADHB is “K406 - K272”; in the assay with SLC25A3, “K569 - K295”.

Consider PMPCA, Q10713, for which the cross-linked residues entry in the assay with HIBCH is listed as “K299 - K353”.

Turning to VDAC1, P21796, the cross-linked residues entry in the assay with HKDC1 was “K109 - K312”.

Consider CPT1A, P50416, for which, in the assay with HKDC1, the cross-linked residues result was “K332 - K53”.

As to KIF5B, P33176, the cross-linked residues result with KLC1 is given as “K829 - K29”.

On to RPL3, P39023, for which the cross-linked residues entry with LLPH was “K362 - K24”; with RSL24D1, “K399 - K106”.

With TIMM44, O43615, in the assay with HSPA9, the cross-linked residues result is given as “S185 - K671”.

Take LMNB2, Q03252: the cross-linked residues entry in the assay with LBR is reported as “K186 - K190”.

ETFB, P38117: the cross-linked residues result with HSPA9 is on record as “K238 - K625”.

Source of the values: article PMC13423814.
